Results taken from ChEMBL document CHEMBL3988442, “University of Dundee, Small-Polar-MMV Screening Library” (2021).
For some assays here: Entries with a potency or affinity are not part of this list.

What was measured:
Parameters in all cases: scale not given: direction of the effect not stated beside the values
[1] = biological target: Protein translocase subunit SecA (Escherichia coli (strain K12)) (UniProt P10408); experiment: Assay to Identify E. coli SecA ATPase Inhibitors; assay type: functional; conditions: 30 µM
Chain of Protein translocase subunit SecA (Escherichia coli (strain K12)) (P10408 whole entry): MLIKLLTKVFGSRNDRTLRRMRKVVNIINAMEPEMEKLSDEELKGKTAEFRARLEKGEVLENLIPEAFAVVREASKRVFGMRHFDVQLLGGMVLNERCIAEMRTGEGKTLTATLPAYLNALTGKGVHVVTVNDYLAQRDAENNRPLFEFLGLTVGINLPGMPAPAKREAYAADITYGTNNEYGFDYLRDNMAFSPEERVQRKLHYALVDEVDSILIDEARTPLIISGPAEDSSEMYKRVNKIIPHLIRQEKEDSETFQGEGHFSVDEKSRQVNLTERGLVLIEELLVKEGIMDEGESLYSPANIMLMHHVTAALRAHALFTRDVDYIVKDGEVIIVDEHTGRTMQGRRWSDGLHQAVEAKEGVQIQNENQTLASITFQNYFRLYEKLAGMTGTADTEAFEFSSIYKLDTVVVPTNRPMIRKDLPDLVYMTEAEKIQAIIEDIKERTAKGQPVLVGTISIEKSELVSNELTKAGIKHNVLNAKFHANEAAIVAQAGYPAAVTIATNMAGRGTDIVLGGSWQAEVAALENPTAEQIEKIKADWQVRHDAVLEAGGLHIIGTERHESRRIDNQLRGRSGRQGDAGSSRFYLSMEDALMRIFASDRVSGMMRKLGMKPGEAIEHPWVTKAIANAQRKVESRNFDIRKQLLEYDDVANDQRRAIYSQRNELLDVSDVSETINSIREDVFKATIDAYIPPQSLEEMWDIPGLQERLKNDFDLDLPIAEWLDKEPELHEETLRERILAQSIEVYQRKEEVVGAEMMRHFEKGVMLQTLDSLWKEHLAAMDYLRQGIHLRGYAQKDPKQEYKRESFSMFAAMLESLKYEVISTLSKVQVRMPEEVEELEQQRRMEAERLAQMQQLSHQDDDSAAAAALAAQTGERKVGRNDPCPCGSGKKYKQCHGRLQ

[2] = biological target: T1, Ubiquitin-activating enzyme e1, putative (Leishmania donovani (strain BPK282A1)) (UniProt E9BSI1); experiment: Leishmania donovani Ubiquitin Activating Enzyme (LdE1); assay type: functional; conditions: 30 µM
T1 sequence (whole entry): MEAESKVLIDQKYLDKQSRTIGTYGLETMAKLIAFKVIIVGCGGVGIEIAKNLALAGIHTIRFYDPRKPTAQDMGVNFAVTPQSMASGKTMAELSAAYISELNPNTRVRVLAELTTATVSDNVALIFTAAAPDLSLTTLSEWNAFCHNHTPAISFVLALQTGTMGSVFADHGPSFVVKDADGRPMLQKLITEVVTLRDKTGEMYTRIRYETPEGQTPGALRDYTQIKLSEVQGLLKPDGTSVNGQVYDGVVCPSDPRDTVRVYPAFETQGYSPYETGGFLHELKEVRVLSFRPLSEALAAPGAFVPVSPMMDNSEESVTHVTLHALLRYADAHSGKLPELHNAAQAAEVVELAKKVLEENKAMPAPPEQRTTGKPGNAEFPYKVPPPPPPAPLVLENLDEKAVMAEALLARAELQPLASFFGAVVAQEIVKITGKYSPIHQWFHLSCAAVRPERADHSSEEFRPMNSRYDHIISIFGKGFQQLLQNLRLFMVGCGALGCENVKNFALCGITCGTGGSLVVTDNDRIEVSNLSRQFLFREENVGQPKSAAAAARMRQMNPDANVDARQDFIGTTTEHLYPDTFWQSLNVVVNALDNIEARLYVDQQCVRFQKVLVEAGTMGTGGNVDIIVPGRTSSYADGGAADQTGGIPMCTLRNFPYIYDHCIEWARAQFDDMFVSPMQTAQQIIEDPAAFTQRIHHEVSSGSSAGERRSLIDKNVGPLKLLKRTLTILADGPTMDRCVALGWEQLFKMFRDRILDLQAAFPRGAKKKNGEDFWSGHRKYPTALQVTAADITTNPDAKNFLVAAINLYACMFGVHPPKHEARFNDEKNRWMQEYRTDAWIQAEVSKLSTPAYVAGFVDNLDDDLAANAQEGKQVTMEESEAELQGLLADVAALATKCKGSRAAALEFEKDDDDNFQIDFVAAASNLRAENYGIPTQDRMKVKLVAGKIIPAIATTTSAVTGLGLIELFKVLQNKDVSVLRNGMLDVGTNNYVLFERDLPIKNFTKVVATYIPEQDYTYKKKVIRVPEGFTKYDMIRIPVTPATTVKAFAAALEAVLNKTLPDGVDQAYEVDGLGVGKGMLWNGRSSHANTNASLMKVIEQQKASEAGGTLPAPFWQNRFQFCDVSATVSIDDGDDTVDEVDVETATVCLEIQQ

[3] = biological target: AMP-activated protein kinase, AMPK (Homo sapiens) (UniProt P54646+O43741+P54619+Q9UGJ0+Q9Y478+Q13131+Q9UGI9); experiment: AMP-dependent Kinase enzyme assay. An in vitro enzyme assay that detects ADP turnover that is directly proportional to AMPK activity. This uses naive AMPK that is activated during the assay with MK-8722; assay type: functional; conditions: 30 µM
[4] = biological target: Sialic acid-binding Ig-like lectin 9 (Homo sapiens) (UniProt Q9Y336); experiment: Hs-Siglec9 ALPHAscreen SOP 20170721; conditions: 10 µM
Chain of Sialic acid-binding Ig-like lectin 9 (Homo sapiens) (Q9Y336 whole entry): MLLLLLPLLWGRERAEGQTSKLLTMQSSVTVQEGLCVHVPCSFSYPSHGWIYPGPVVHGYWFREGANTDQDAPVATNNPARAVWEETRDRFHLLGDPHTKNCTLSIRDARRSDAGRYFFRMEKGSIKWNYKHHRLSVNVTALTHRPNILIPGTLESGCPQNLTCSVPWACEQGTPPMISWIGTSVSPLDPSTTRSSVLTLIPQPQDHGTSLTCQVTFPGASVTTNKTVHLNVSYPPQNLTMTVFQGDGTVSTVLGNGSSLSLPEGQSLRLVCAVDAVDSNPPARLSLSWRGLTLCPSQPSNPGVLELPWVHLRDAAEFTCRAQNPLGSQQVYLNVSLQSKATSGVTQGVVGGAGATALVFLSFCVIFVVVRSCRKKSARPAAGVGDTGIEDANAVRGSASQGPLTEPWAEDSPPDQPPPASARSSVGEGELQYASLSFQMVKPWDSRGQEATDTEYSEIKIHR

Trypanosoma cruzi = experiment: Trypanosoma cruzi phosphomannomutase and mannose-1-phosphate guanylyltransferase assay; assay type: functional; conditions: 10 µM
[5] = biological target: T2, Arginase-2, mitochondrial (Homo sapiens) (UniProt P78540); experiment: in vitro enzyme assay to detect the production of urea directly proportional to the activity of Arginase II; assay type: functional; conditions: 33.3 µM; note: in the data most compounds retested in dose-response had high values
T2 sequence (whole entry): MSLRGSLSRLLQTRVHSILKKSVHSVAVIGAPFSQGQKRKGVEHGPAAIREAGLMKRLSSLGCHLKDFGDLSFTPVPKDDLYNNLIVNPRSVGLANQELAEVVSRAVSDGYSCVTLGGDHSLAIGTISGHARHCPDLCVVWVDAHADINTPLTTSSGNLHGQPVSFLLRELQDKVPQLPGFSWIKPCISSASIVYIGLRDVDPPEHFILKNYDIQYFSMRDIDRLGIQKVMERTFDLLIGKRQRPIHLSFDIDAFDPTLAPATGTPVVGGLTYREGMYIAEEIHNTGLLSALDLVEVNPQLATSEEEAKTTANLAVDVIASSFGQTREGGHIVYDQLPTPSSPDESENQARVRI

[6] = biological target: T3, Proteasome subunit beta (Trypanosoma cruzi) (UniProt O96673); experiment: Trypanosoma cruzi proteasome chymotrypsin-like activity (TcProtChymo) assay.; note: in the data most compounds retested in dose-response had high values; assay type: functional; conditions: 9.37 µM
T3 sequence (whole entry): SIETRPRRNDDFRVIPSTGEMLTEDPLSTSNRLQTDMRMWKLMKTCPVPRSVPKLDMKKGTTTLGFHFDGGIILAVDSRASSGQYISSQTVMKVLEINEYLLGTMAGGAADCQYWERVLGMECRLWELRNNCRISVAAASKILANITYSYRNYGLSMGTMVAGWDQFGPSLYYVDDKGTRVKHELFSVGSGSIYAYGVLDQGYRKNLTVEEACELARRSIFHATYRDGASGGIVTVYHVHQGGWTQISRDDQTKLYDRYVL

Homo sapiens = species: Homo sapiens; experiment: To identify inhibition of the IFN signalling (Jak-Stat) pathway via expression of an eGFP reporter gene under the control of an IFN-stimulated response element (ISRE) containing MxA promoter.; assay type: functional; conditions: 30 µM
[7] = biological target: T4, Tyrosyl-tRNA synthetase, putative (Trypanosoma cruzi (strain CL Brener)) (UniProt Q4DSP6); experiment: Trypanosoma cruzi tyrosyl tRNA synthetase (TcYRS) _High Tyrosine SOP; assay type: functional; conditions: 30 µM; note: in the data most compounds retested in dose-response had high values
T4 sequence (whole entry): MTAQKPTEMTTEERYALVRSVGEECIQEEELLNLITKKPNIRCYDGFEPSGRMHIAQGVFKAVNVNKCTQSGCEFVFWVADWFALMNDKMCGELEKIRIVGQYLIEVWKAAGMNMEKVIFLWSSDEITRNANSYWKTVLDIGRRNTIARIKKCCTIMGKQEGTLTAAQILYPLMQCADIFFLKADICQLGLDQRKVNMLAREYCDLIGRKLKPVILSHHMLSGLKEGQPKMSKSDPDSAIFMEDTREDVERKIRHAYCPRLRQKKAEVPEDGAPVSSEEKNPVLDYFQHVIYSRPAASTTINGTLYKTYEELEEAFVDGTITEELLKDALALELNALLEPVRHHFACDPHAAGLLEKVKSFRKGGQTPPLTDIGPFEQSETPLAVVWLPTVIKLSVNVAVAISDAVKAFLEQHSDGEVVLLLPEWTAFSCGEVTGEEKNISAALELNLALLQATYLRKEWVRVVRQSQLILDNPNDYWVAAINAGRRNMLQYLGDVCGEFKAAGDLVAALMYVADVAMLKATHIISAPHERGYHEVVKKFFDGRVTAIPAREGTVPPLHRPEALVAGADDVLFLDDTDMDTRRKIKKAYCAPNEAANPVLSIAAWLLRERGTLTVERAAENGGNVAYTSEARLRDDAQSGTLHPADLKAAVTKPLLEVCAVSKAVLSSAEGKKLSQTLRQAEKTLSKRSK

[8] = biological target: T4, Tyrosyl-tRNA synthetase, putative (Trypanosoma cruzi (strain CL Brener)); experiment: Trypanosoma cruzi tyrosyl tRNA synthetase (TcYRS) SOP; assay type: functional; conditions: 30 µM
[9] = biological target: Chromo domain-containing protein 1 (Saccharomyces cerevisiae (strain ATCC 204508 / S288c) (Baker's yeast)) (UniProt P32657); experiment: ScCHD-1 Enzyme Inhibition Assay; assay type: functional; conditions: 30 µM; note: in the data most compounds retested in dose-response had high values
Chain of Chromo domain-containing protein 1 (Saccharomyces cerevisiae (strain ATCC 204508 / S288c) (Baker's yeast)) (P32657 whole entry, the tested form may be a part): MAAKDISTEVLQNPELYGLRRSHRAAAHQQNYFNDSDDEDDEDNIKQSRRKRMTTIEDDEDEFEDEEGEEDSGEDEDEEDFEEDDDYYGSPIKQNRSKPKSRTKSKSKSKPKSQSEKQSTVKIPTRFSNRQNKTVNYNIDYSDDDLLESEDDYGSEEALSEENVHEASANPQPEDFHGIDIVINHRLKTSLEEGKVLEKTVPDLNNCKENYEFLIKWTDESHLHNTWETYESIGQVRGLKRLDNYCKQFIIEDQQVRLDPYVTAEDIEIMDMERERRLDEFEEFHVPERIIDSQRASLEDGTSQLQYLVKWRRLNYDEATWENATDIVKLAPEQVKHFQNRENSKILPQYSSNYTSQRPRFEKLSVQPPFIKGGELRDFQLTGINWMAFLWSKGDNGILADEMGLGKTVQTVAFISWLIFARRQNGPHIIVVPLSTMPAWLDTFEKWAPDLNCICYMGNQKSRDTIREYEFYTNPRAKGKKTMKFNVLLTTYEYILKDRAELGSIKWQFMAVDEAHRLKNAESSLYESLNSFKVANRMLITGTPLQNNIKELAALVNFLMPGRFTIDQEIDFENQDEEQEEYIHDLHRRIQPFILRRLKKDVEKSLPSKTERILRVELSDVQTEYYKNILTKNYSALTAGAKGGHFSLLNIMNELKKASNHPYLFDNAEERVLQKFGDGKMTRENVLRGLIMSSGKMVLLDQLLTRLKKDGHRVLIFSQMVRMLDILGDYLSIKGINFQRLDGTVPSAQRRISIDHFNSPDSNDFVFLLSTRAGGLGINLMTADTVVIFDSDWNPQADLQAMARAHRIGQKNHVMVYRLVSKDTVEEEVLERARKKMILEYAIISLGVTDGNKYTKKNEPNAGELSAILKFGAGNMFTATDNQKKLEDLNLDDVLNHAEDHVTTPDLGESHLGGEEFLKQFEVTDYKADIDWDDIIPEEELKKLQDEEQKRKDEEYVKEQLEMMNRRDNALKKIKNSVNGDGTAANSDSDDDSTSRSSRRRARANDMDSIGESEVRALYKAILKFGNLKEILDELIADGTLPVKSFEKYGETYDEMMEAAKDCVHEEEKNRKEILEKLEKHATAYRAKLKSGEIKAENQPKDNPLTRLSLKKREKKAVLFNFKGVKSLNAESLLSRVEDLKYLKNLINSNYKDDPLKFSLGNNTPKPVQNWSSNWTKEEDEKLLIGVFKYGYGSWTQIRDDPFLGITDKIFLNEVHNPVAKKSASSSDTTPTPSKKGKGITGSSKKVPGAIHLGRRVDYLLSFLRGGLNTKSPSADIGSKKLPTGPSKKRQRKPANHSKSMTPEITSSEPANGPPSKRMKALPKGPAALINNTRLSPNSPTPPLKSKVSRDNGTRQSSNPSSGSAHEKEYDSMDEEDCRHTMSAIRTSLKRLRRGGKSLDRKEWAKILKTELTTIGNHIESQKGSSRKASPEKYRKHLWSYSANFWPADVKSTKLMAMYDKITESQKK

SMILES | Percent Effect [1] [%] | Percent Effect [2] [%] | Percent Effect [3] [%] | Percent Effect [4] [%] | Percent Effect (Trypanosoma cruzi) [%] | Percent Effect [5] [%] | Percent Effect [6] [%] | Percent Effect (Homo sapiens) [%] | Percent Effect [7] [%] | Percent Effect [8] [%] | Percent Effect [9] [%]
CCC(CNC(=O)Nc1cnn(CC)c1)N1CCCC1 (configuration not stated) | 0.765 | 17.7 | -9.29 | -3.26 | -6.33 | 3.04 | 8.27 | 8.67 | 3.45 | 16.5 | -5.82
CNS(=O)(=O)c1cccc(CNc2ccc(C(F)(F)F)nn2)c1 | -5.02 | 8.11 | -4.31 | -0.144 | -3.87 | 30.9 | -1.62 | 19.2 | 4.43 | 6.17 | -1.87
Cc1cn2c(n1)CCC(NC(=O)c1cc(C(C)C)no1)C2 (configuration not stated) | -4.48 | 10.4 | 2.99 | 6.7 | 1.67 | 1.05 | 4.93 | 3.25 | 6.67 | 14.1 | -23
CC(NC(=O)NCC1(c2ccc(F)cc2)CCC1)c1nncn1C (configuration not stated) | -5.85 | 15.8 | 2.85 | 8.69 | -3.83 | 0 | 2.62 | 7.23 | 6.4 | 23.5 | 2.89
CN(C)[C@@H]1CCN(C(=O)c2ccsc2)[C@H]1Cc1cnn(C)c1 | -3.13 | 0 | 12.6 | 1.61 | -3.15 | -1.63 | 12.2 | 4.21 | 3.19 | -1.28 | 2.12
CC(C)OCCCNC(=O)CN1CCC(N2CCN(C)C2=O)CC1 | -4.79 | -12.7 | -9.11 | 10.6 | 4.82 | -1.9 | 7.45 | -2.11 | -0.493 | 8.86 | -6.17
Fc1ccc2c(c1)C(NCc1nnc3n1CCCCC3)CCCO2 (configuration not stated) | -2.96 | 8.11 | -2.29 | 19.3 | 7.92 | 23.1 | -1.12 | 0.659 | 2.15 | 8.64 | -12.5
O=C(NCc1ccccn1)N(Cc1ccc(F)cc1F)C1CC1 | -3.99 | 12.7 | 3.15 | 9.47 | -0.0944 | -1.52 | 5 | 12 | 5.42 | 13.9 | -5.13
O=C(c1ccc[nH]1)N1CCn2cc(CN3CCCC3)nc2C1 | -5.65 | 0 | 7.25 | -0.683 | -3.35 | -0.699 | 9.07 | 8.62 | 1.06 | 3.85 | -0.931
CCc1noc(C(C)N2CCN(c3ccc(C#N)cn3)CC2)n1 (configuration not stated) | -5.24 | 10.5 | 4.88 | -4.78 | -4.58 | -1.18 | 14.9 | 17.9 | 4.25 | 5.2 | -5.13
CC(=O)N1CCCC(c2ccc(Nc3nc(C)cc(C)n3)cn2)C1 (configuration not stated) | -3.24 | 5.33 | 9.18 | 0.842 | -1.18 | 3.5 | -2.2 | 4.23 | 3.19 | 14.1 | -7.25
O=C1CC(c2ccc(F)c(F)c2)c2snc(C(=O)O)c2N1 (configuration not stated) | -0.493 | -6.67 | 4.23 | 3.7 | -2.36 | 0.176 | 2.77 | -4.84 | 2.12 | -5.13 | -4.62
CN1CCN(C(=O)NC2CC2)Cc2cccnc21 | -0.328 | 10.7 | -1.13 | 3.38 | -1.35 | -23.5 | 12 | -4.24 | 6.25 | 25 | -7.54
O=C(NCCN1CCCc2ccccc21)c1scnc1Cl | -4.96 | 2.63 | 0.379 | -2.42 | 2.52 | -0.719 | 2.96 | -9.38 | 7.39 | 1.24 | 3.5
CN(C)c1ccc(CCNC(=O)NCc2ccc(N(C)C)nc2)cc1 | -3.23 | 13.5 | 0.0846 | 11.2 | 1.98 | -5.21 | -4.14 | 5.54 | 7.39 | 18.5 | -9.13
O=C(CCNCC(F)(F)F)N1CCC(Nc2cccnn2)CC1 | 2.07 | 28.9 | 4.48 | -13.6 | 5.13 | 4.68 | 8.88 | 12.2 | 4.43 | 23.5 | -14.7
NC(=O)CCN1CCC(C(=O)c2cc(F)ccc2F)CC1 | -1.09 | 7.89 | -2.87 | -1.51 | 3.21 | -5.92 | 0.671 | -0.792 | 3.19 | 2.6 | -16
CCc1noc(C(C)N2CCN(Cc3ncc(C(C)(C)C)o3)CC2)n1 (configuration not stated) | 1.4 | 28.9 | -4.2 | -2.15 | -3.38 | 0.383 | 15 | 26 | 3.43 | 9.76 | -10.7
Cn1ccc(-c2cc(C(=O)N3CCOCC3)c3ccccn23)n1 | 1.94 | 10.8 | 19.9 | 17.5 | -8.5 | 2.87 | 12.7 | 35.5 | -4.32 | 2.56 | -7.76
CCn1cnnc1C1CCN(C(=O)COc2ccccc2)CC1 | -7.35 | 13 | -3.46 | -2.33 | 4.6 | -0.21 | 5.74 | 7.87 | 4.76 | 11.8 | -22.2
N#Cc1ccnc(N2CCN(C(=O)NC3CCS(=O)(=O)C3)CC2)c1 (configuration not stated) | -2.8 | 16.2 | -36.1 | 7.69 | -0.464 | -0.185 | 9.87 | 14.6 | 7.92 | 23.2 | -5.46
O=C([C@@H]1CC[C@@H]2[C@@H](CCN2Cc2cccc(F)c2)O1)N1CCCCO1 | 3 | -34.7 | 4.08 | 2.78 | -3.28 | -52.5 | 9.23 | 16.6 | 2.08 | 22.5 | -4.83
